Source: PubChem BioAssay
Yp Topo-I inh = blocks Yersinia pestis topoisomerase I activity. Y. pestis Topo-I cleavage product accumulation, plate reader. activity, % at 10 µM. hit rate 0.064% among 360,000; in the data active = activity above about 50%, passing the limit was not always enough
CCHF vOTU inh = blocks the CCHF virus ovarian tumor domain protease; CCHFV vOTU protease, Pep-AMC fluorescence; inhibition, % at 11.5 µM; hit rate 0.55% among 370,000; in the data active = inhibition above about 30%; note: 0% = vehicle wells with enzyme and 100% = no enzyme wells
BH1578 lux ind = induces V. cholerae light production without autoinducers. V. cholerae BH1578 lux reporter, luminescence, 6 h. activation, % at 18.7 µM. hit rate 0.16% among 350,000. AID 588436; in the data active = activation mostly above about 9.7%, no sharp cut-off
PrPC TRFRET = cell surface PrPC inhibition, primary TR-FRET screen. TR-FRET read-out. inhibition, % at 13.8 µM. hit rate 0.43% among 370,000. P04156; in the data active = inhibition above about 24%; note: 0% = median of the test wells and 100% = reference compound wells
PrPC TRFRET cf = cell surface PrPC inhibition, TR-FRET confirmation; shares compounds with PrPC TRFRET; cell surface PrPC level; inhibition, % at 13.8 µM; hit rate 65% among 1,500; AID 743200; in the data active = inhibition above about 25%
LD9 tox = counter-screen for PrPc inhibitors: cytotoxicity in LD9 cells | hit rate 29% among 1,500 | luminescence viability | shares compounds with PrPC TRFRET | inhibition, % at 13.8 µM; in the data active = inhibition above about 9.5%
* = called active by the depositor; i = inactive; ? = inconclusive; · = no result shown. Sampled rows, rich in hits. Any-hit rate of the full collection: about 1.1%.

SMILES	Yp Topo-I inh	CCHF vOTU inh	BH1578 lux ind	PrPC TRFRET	PrPC TRFRET cf	LD9 tox
CCCc1c(-c2ccc(F)cc2F)ncn1Cc1ccccc1OC	·	23	·	25*	7	9
CCN(CC)c1ccc(N)cc1	-19	·	0	·	·	·
CC(=O)Nc1ccc2[nH]c(C)c(CC=C(Cl)Cl)c(=O)c2c1	6	-10	4	37*	54*	-3
CCC(=O)N1CCN(c2ccccc2NC(=S)NC(=O)c2cccc([N+](=O)[O-])c2)CC1	-8	4	0	-1	·	·
O=C(CSc1ccc([N+](=O)[O-])cn1)Nc1ccc2c(c1)OCCO2	2	1	0	41*	-11	0
CCN(CC)CCNC(=O)c1ccc(NC(=O)Cc2ccsc2)cc1	-4	9	i	1	·	·
CCN1CCN(C(=O)c2cc(-c3cccnc3)nc3ccc(Br)cc23)CC1	-4	0	i	5	·	·
C=C1C(=O)OC2CC3(C)OC3C3OC3C3=CC(OC3=O)C12 (stereo not drawn)	3	-3	0	93*	80*	21*
COc1ccc(N2CCN(CCCNC(=O)C3CCC(CNc4nc(=S)[nH]c5ccccc45)CC3)CC2)cc1 (stereo not drawn)	13	-15	i	33*	28*	14*
Cc1ccc(Cl)cc1N1CCN(C(=O)C2CCC(=O)N(C3CCCCCC3)C2)CC1 (stereo not drawn)	29	4	i	9	·	·
O=C(CCl)Nc1ccccc1Sc1ccc(Cl)cc1	27	3	-5	-1	·	·
c1coc(-c2cnc3ccccc3n2)c1	4	-117	-5	4	·	·
CCN(CC(=O)Nc1c(F)cccc1F)C(=O)c1cc(-c2cccs2)nn1-c1ccccc1	16	5	i	25*	28*	-8
NC(=O)c1nnn(Cc2cc(Cl)c(C(=O)c3ccc(Cl)cc3)c(Cl)c2)c1N	·	4	·	35*	28*	7
Cc1nnc(NC(=O)CSc2nc(C(C)C)nc3ccccc23)s1	2	-1	-8	29*	78*	-4
COc1ccc(-n2c(C)cc(C(=O)Cn3nc(C(=O)O)c4ccccc4c3=O)c2C)cc1	-1	10	i	6	·	·
Cc1cccc(-n2c(-c3ccco3)n[nH]c2=S)c1	-1	1	i	31*	33*	-3
CCCCCC(=O)N1C[C@H](O)[C@@H](n2cc(-c3ccc(F)cc3)nn2)C[C@@H]1c1ccc(Cl)cc1	29	5	0	0	·	·
CCOc1ccc(-c2cc(C(=O)NCCCn3ccnc3)c3ccccc3n2)cc1	7	-46	2	-6	·	·
NC(Cc1ccccc1)c1csc(NC(=O)Nc2ccccc2Oc2ccccc2)n1 (stereo not drawn)	-21	0	0	25*	27*	-1
CCc1cc(=O)n2[nH]c(C)c(-c3ccc(OC)cc3)c2n1	1	1	-1	4	·	·
Cc1ccc(NS(=O)(=O)c2ccc3c(c2)NC(=O)CCS3)cc1C	-1	2	-1	25*	18	27*
COc1cccc(C(=O)NC2CCSC2=O)c1 (stereo not drawn)	9	7	i	6	·	·
CSC[C@H]1CN(Cc2ccccc2)C(=O)[C@@H]1CC(=O)Nc1ccc(Br)cc1	2	-9	0	3	·	·
Fc1ccc(NC(=S)Nc2nccs2)cc1	4	12	i	32*	20	5
SMILES	Yp Topo-I inh	CCHF vOTU inh	BH1578 lux ind	PrPC TRFRET	PrPC TRFRET cf	LD9 tox
CC(=O)NC(c1ccc(C(C)C)cc1)c1ccc2cccnc2c1O (stereo not drawn)	12	-1	0	26*	28*	22*
COc1cc(/C=C/C(=O)NCCn2c(C)cc3ccccc32)cc(OC)c1OC	24	4	0	49*	-4	10*
CC(=O)N(Cc1cc(=O)[nH]c2ccccc12)c1cccc(C)c1	6	2	2	24*	30*	-3
CCCCCCCCN1C(=O)[C@H](CC(=O)NCc2cccs2)C[C@@]2(C(=O)OC)CCCCC=C12	·	23	·	1	·	·
Cc1ccc(C(=O)Nc2nc(COc3ccccc3)cs2)s1	-24	5	-1	30*	22	6
Cc1ccc(-c2c(C#N)c(N)nc3c2CCCCC3)o1	11	-17	-1	-3	·	·
COc1ccccc1CN1CCCC(CN(CCN(C)C)C(=O)c2ccc(C)cc2)C1 (stereo not drawn)	-7	-1	-2	-11	·	·
Cc1ccc(C(=O)NN2C(=O)/C(=C/c3cn(C)c4ccccc34)SC2=S)cc1	2	-18	0	-4	·	·
COc1ccccc1N(CC(=O)NC1CC2CCC1C2)S(=O)(=O)c1ccc(C)cc1 (stereo not drawn)	?	4	i	55*	10	-5
CCCc1ccc(Oc2c(-c3ccc(O)c(C)c3O)n[nH]c2C)cc1	-4	8	0	9	·	·
O=C(Nc1nc(COc2ccccc2)cs1)C1CCC1	-10	-11	i	18	·	·
CNC(=O)NC(=O)CSc1nc(-c2cccs2)c(C#N)c(=O)[nH]1	-9	3	0	120*	124*	-3
CCOc1ccc(/C(O)=C2/C(=O)C(=O)N(c3ccccn3)C2c2ccc(F)cc2)c(C)c1 (stereo not drawn)	5	17	-1	29*	63*	-6
CCOC(=O)C1CCN(Cc2cccc(Oc3ccc(Cl)cc3)c2)CC1	16	-3	0	-6	·	·
COc1ccc(-c2nc3c(C)cc(Br)cn3c2CC(C)(C)C)cc1OC	·	15	·	42*	52*	-4
O=C(Nc1cc(S(=O)(=O)N2CCCCC2)ccc1O)c1ccccc1NS(=O)(=O)c1ccc(F)cc1	5	22	-1	7	·	·
CC1CCC(NC(=O)c2cc3c(s2)CCCC3)CC1 (stereo not drawn)	1	5	i	50*	63*	2
CSc1nc(-c2cccs2)c(C#N)c(=O)[nH]1	-9	-7	i	59*	87*	-1
Clc1ccc(Nc2ncnc3ccc(Br)cc23)cc1	-13	-7	i	30*	44*	4
CC(CN1CCOCC1)OC(=O)c1cccc(Br)c1 (stereo not drawn)	-8	14	0	1	·	·
Cc1cc(=O)oc2cc(OCC(=O)NCc3cccnc3)ccc12	-1	-4	2	4	·	·
CN(Cc1ccccc1)C(=O)c1nc[nH]c1C(=O)N1CCc2ccccc2C1	11	-6	i	7	·	·
CCOC(=O)Cc1csc(NC(=O)c2cc3c(s2)CCCC3)n1	5	6	-1	30*	25*	-5
c1ccc2c(c1)nc(-c1ccncc1)n1nnnc21	5	-8	i	-25	·	·
Oc1ccc2ccc3[nH]cnc3c2c1	3	6	-1	32*	6	-7
N#Cc1c(-c2cccs2)nc(SCc2ccc(Cl)cc2)[nH]c1=O	11	24	-1	109*	119*	-7
COc1ccc(/C=C/C(=O)NCCn2c(C)cc3ccccc32)cc1OC	17	7	0	64*	2	6
